According to PubChem BioAssay (NCATS):
Results filed as inconclusive are left out. Entries that show only a call come without a potency. The source made the active and inactive calls. Calls follow the shape of the dose curve; as a rule, active = well fitted curve in the direction sought with a large enough effect; inconclusive = small, poorly fitted or top-dose-only effect, or another doubt; inactive = no such curve, though single readings can be large; an effect the other way counts as inactive or inconclusive.

Columns and labels:
[1] = qHTS for Inhibitors of the Aldehyde Dehydrogenase Family (ALDH1A2, ALDH1A3, ALDH2, ALDH3A1) (AID 2061307); also: nearly all actives have a fitted effect of over 50% in size; as to potency: test system not described further here; potency is read from the fitted curve at half-maximal effect
[2] = molecular target: Retinaldehyde dehydrogenase 3 (Homo sapiens) (UniProt P47895); assay: qHTS for Inhibitors of the Aldehyde Dehydrogenase Family (ALDH1A3) Confirmatory screens (AID 2061311); also: nearly all actives have a fitted effect of over 60% in size; also: potency is read from the fitted curve at half-maximal effect
[3] = molecular target: Retinal dehydrogenase 2 (Homo sapiens) (UniProt O94788); assay: qHTS for Inhibitors of the Aldehyde Dehydrogenase Family (ALDH1A2) Confirmation screens (AID 2061314); also: nearly all actives have a fitted effect of over 65% in size; also: potency is read from the fitted curve at half-maximal effect
[4] = molecular target: Aldehyde dehydrogenase 1A1 (Homo sapiens) (UniProt P00352); assay: qHTS for Inhibitors of the Aldehyde Dehydrogenase Family (ALDH1A1) Confirmatory screens (AID 2061316); also: nearly all actives have a fitted effect of over 65% in size; also: potency is read from the fitted curve at half-maximal effect
[5] = molecular target: Retinaldehyde dehydrogenase 3 (Homo sapiens) (UniProt P47895); assay: qHTS for Inhibitors of the Aldehyde Dehydrogenase Family (ALDH1A3) Primary screen (AID 2061315)
[6] = molecular target: Aldehyde dehydrogenase, mitochondrial (Homo sapiens) (UniProt P05091); assay: qHTS for Inhibitors of the Aldehyde Dehydrogenase Family (ALDH2) Primary screen (AID 2061308); also: nearly all actives have a fitted effect of over 55% in size

Compound: Cc1ccc(C(=O)NCC(c2ccc3c(c2)OCO3)N2CCN(c3ccc(F)cc3)CC2)cc1 (stereo not drawn)
- Potency [1]: inactive
- Potency [2]: inactive
- Potency [3]: inactive
- Potency [4]: inactive

Compound: Cc1ccc(NS(=O)(=O)c2cc3c(cc2-c2ccco2)NC(=O)CO3)cc1C
- Potency [1]: inactive
- Potency [3]: inactive
- Potency [5]: inactive
- Potency [4]: 11.3 µM (active)

Compound: COc1ccc(C2Nc3ccc(Cl)cc3C(=O)N2Cc2ccccc2)cc1COc1ccc(NC(C)=O)cc1 (stereo not drawn)
- Potency [1]: 3.57 µM (active)
- Potency [3]: 11.3 µM (active)
- Potency [5]: inactive
- Potency [4]: 22.5 µM (active)

Compound: Cc1ccc(NC(=O)CSc2nc3ccccc3nc2N2CCOCC2)cc1
- Potency [1]: 25.1 µM (active)
- Potency [3]: 2.29 µM (active)

Compound: CC(C)(O)c1ccccc1CC[C@H](SCC1(CC(=O)O)CC1)c1cccc(/C=C/c2ccc3ccc(Cl)cc3n2)c1
- Potency [1]: 10.1 µM (active)
- Potency [3]: inactive
- Potency [5]: inactive
- Potency [4]: 22.5 µM (active)

Compound: Cc1ccc(C)n1-c1cccc(C(=O)O)c1
- Potency [1]: 5.65 µM (active)
- Potency [5]: inactive

Compound: COc1ccc(C2=NS(=O)(=O)N(C)C(C(=O)Nc3ccc(OC(F)(F)F)cc3)=C2)cc1
- Potency [1]: 7.94 µM (active)
- Potency [3]: inactive

Compound: Cc1ccnc(NC(=S)N2CCNCC2)c1
- Potency [1]: inactive
- Potency [3]: inactive

Compound: COC(=O)c1ccnc(NCc2ccc(O)c3ncccc23)c1
- Potency [1]: 11.3 µM (active)
- Potency [2]: 7.12 µM (active)
- Potency [4]: 11.3 µM (active)

Compound: CN(Cc1ccc(-c2ccc(C#N)cc2)o1)c1ccc(N2CCN(C(=O)OC(C)(C)C)CC2)cc1
- Potency [1]: 1.79 µM (active)
- Potency [2]: 11.3 µM (active)
- Potency [4]: 11.3 µM (active)

Compound: O=C(NCC(=O)N1CCC(c2ccccc2)CC1)c1cccc(-c2ccc(C(F)(F)F)cc2)c1
- Potency [1]: inactive
- Potency [2]: inactive
- Potency [4]: inactive

Compound: Cc1cc(N(C)S(=O)(=O)c2ccc(NC(=O)Cc3ccc(Cl)c(Cl)c3)cc2)no1
- Potency [1]: 25.2 µM (active)
- Potency [3]: inactive
- Potency [4]: 12.7 µM (active)

Compound: O=C(CSc1nc2ncccc2o1)Nc1ccc(Cl)cc1F
- Potency [1]: inactive
- Potency [2]: 10 µM (active)
- Potency [4]: inactive

Compound: CC(=O)C1CCC2(C)C3=C(CCC12C)C1(C)CCC(=O)C(C)(C)C1CC3 (stereo not drawn)
- Potency [1]: inactive
- Potency [5]: inactive

Compound: CCc1nnc2sc(-c3ccc(C)c(NC(=O)c4ccc(-c5cccc(Cl)c5)o4)c3)nn12
- Potency [1]: 12.6 µM (active)
- Potency [3]: 3.18 µM (active)

Compound: O=C(Nc1cccc(Cc2ccccc2)c1)c1ccc(-c2cccc([N+](=O)[O-])c2)o1
- Potency [1]: 25.2 µM (active)
- Potency [3]: 12.7 µM (active)
- Potency [5]: inactive

Compound: Cc1cccc(NC(=O)N2CC(Oc3ccc(-c4nc(C)no4)cc3)C2)c1
- Potency [1]: 3.24 µM (active)
- Potency [3]: inactive
- Potency [4]: inactive

Compound: O=C(N/N=C/c1ccc(Sc2ccccn2)o1)c1ccccc1
- Potency [1]: 5.65 µM (active)
- Potency [3]: inactive

Compound: CC(=O)Nc1sc2c(c1-c1ccc(N(C)C)cc1)CCNC2
- Potency [1]: 14.2 µM (active)
- Potency [2]: 3.57 µM (active)
- Potency [4]: 11.3 µM (active)

Compound: Cc1ccc(OCCn2c(CCNC(=O)c3ccccc3N)nc3ccccc32)cc1
- Potency [1]: 1.13 µM (active)
- Potency [3]: 12.7 µM (active)
- Potency [5]: inactive
- Potency [4]: 7.12 µM (active)

Compound: O=C(NCCc1nc2ccccc2n1CCCc1ccccc1)C1CCCCC1
- Potency [1]: inactive
- Potency [3]: inactive
- Potency [5]: inactive

Compound: CN(C)CCCNc1cc(O)c2ncccc2c1
- Potency [1]: inactive
- Potency [2]: 1.42 µM (active)
- Potency [4]: 4 µM (active)

Compound: CNc1sc(-c2cccc3ccccc23)nc1C#N
- Potency [1]: inactive
- Potency [3]: 11.3 µM (active)
- Potency [5]: inactive
- Potency [4]: 5.04 µM (active)

Compound: CC(=O)Nc1sc2c(c1-c1ccco1)CCNC2
- Potency [1]: inactive
- Potency [3]: 17.9 µM (active)
- Potency [5]: inactive
- Potency [4]: 25.2 µM (active)

Compound: Cc1cccc2c1NC(=O)/C2=C/c1cc(Cl)c(O)c(Cl)c1
- Potency [1]: 4 µM (active)
- Potency [5]: inactive

Compound: C#CCOc1ccc(-c2no[n+]([O-])c2C#N)cc1
- Potency [1]: 11.3 µM (active)
- Potency [3]: 7.98 µM (active)
- Potency [5]: inactive

Compound: C[C@@H](O)c1ccc(-c2ccc3ncnc(NCc4cccs4)c3c2)o1
- Potency [1]: inactive
- Potency [5]: inactive

Compound: O=C(Nc1cccc(Br)c1)c1cc(-c2ccc3c(c2)OCCO3)on1
- Potency [1]: inactive
- Potency [3]: inactive
- Potency [4]: inactive

Compound: Cc1ccc(S(=O)(=O)Nc2cnccc2C(=O)Nc2nc(-c3ccco3)cs2)cc1
- Potency [1]: 7.98 µM (active)
- Potency [2]: 7.12 µM (active)
- Potency [5]: inactive
- Potency [4]: 0.798 µM (active)

Compound: COc1ccc(NC(=O)c2cccnc2)cc1S(=O)(=O)Nc1ccc(Br)cc1
- Potency [1]: inactive
- Potency [5]: inactive

Compound: CC(=O)c1ccc(NC(=O)c2cc(S(=O)(=O)N3CCOCC3)ccc2C)cc1
- Potency [1]: inactive
- Potency [3]: inactive

Compound: O=C(NCc1ccccc1)c1csc(N2CCN(c3ccc(Cl)cc3)CC2)n1
- Potency [1]: 2.82 µM (active)
- Potency [3]: inactive

Compound: CC(=O)Nc1cccc(OCc2cccc(C3Nc4ccccc4C(=O)N3Cc3ccco3)c2)c1 (stereo not drawn)
- Potency [1]: 7.94 µM (active)
- Potency [2]: 10 µM (active)
- Potency [5]: inactive
- Potency [4]: 7.12 µM (active)

Compound: Cc1ccnc(NC(=S)N2CCN(c3ccc(Cl)cc3Cl)CC2)c1
- Potency [1]: inactive
- Potency [3]: 11.3 µM (active)
- Potency [4]: 7.98 µM (active)

Compound: CC(=O)Nc1sc2c(c1-c1ccc(N3CCN(C)CC3)cc1)CCNC2
- Potency [1]: inactive
- Potency [2]: inactive
- Potency [4]: inactive

Compound: CCOC(=O)Cn1c(=O)oc2cc(S(=O)(=O)N3CCN(c4ccc(Cl)cc4)CC3)ccc21
- Potency [1]: inactive
- Potency [2]: inactive
- Potency [4]: inactive

Compound: Cc1nnc2ccc(N3CCC(NC(=O)c4cccc(C(F)(F)F)c4)CC3)nn12
- Potency [1]: inactive
- Potency [2]: inactive
- Potency [4]: inactive

Compound: CCc1ccc(-c2nn3c(C)nnc3s2)cc1NC(=O)c1ccc(-c2cccc(Cl)c2)o1
- Potency [1]: 25.1 µM (active)
- Potency [3]: 12.7 µM (active)
- Potency [5]: inactive
- Potency [4]: 5.04 µM (active)

Compound: CCOC(=O)c1ccc(-c2ccc3ncnc(NCc4ccc(C)o4)c3c2)o1
- Potency [1]: inactive
- Potency [3]: 12.7 µM (active)
- Potency [5]: inactive

Compound: O=C(NCc1ccc2c(c1)OCO2)c1csc(N2CCN(c3ccc(F)cc3)CC2)n1
- Potency [1]: 0.708 µM (active)
- Potency [3]: inactive
- Potency [4]: 4.47 µM (active)

Compound: CCc1ccc(-n2c(=O)c3cccnc3n2CC(=O)N(CC)c2cccc(C)c2)cc1
- Potency [1]: inactive
- Potency [2]: 28.2 µM (active)
- Potency [4]: 11.5 µM (active)

Compound: Cc1ccc(CN(C)c2ncnc3ccc(-c4ccc5c(c4)OCO5)cc23)o1
- Potency [1]: 15.8 µM (active)
- Potency [5]: inactive
- Potency [4]: 8.96 µM (active)

Compound: Nc1ccccc1C(=O)NCc1ccco1
- Potency [1]: inactive
- Potency [5]: inactive

Compound: O=S(=O)(Nc1cccc2cccnc12)c1ccc2ccccc2c1
- Potency [6]: inactive

Compound: C=C1/C(=C/C=C2\CCC[C@]3(C)[C@@H]([C@H](C)/C=C/[C@H](O)C4CC4)CC[C@@H]23)C[C@@H](O)C[C@@H]1O
- Potency [6]: inactive

Compound: C=C1CC[C@@H](O)[C@]2(C)CC[C@H]3C(=C)C(=O)O[C@@H]3[C@@H]12
- Potency [6]: inactive

Compound: CC(C)(C)NS(=O)(=O)c1cccc(Nc2nn3c(=O)c4ccccc4nc3s2)c1
- Potency [1]: 22.5 µM (active)
- Potency [5]: inactive
- Potency [4]: 11.3 µM (active)

Compound: CC(C)(C)OC(=O)N1CCN(c2ccc(NCc3ccc(-c4cc(C(F)(F)F)cc(C(F)(F)F)c4)o3)cc2)CC1
- Potency [6]: inactive

Compound: COc1ccc(C2c3c(N)nc(CCc4ccccc4)nc3Oc3ccc4ccccc4c32)cc1OC (stereo not drawn)
- Potency [1]: inactive
- Potency [5]: inactive

Compound: CCOCCCNC(=O)Nc1cc(C(=O)NCc2ccc(C(C)C)cc2)ccc1N1CCCC1
- Potency [1]: 0.726 µM (active)
- Potency [4]: 2.89 µM (active)

Compound: Cc1ccc(S(=O)(=O)Nc2cccc3cccnc23)c([N+](=O)[O-])c1
- Potency [6]: inactive

Compound: O=C1Cc2cc(S(=O)(=O)N3CCN(c4ccc([N+](=O)[O-])cc4)CC3)ccc2N1
- Potency [1]: inactive
- Potency [5]: inactive

Compound: O=S(=O)(Nc1cccc2cccnc12)c1ccccc1O
- Potency [6]: inactive

Compound: CCOc1ccc(CCNC(=O)c2ccccn2)cc1OCC
- Potency [6]: inactive

Compound: O=C(Nc1ccccc1C(=O)O)c1ccccc1
- Potency [6]: inactive

Compound: COc1cc(N2CCOCC2)ccc1Nc1ncc(Cl)c(Nc2ccccc2NS(C)(=O)=O)n1
- Potency [6]: inactive

Compound: COc1ccc(-c2ccc3c(N4CCOCC4)nc(N4CC(C)OC(C)C4)nc3n2)cc1CO (stereo not drawn)
- Potency [6]: inactive

Compound: c1cc2c3c(cccc3c1)NC(c1ccc3c(c1)OCO3)N2
- Potency [6]: inactive

Compound: CCc1ccc(NC(=O)C(=O)NNC(=O)c2cccs2)cc1
- Potency [6]: inactive

Compound: COc1ccc(-c2nc(-c3ccc(C(=O)O)cc3)no2)cc1
- Potency [6]: inactive

Compound: CN(C)c1cnc2c(O)ccc([S+](=O)([O-])Nc3ccccc3F)c2c1
- Potency [6]: inactive

Compound: Cc1ccnc(NC(=S)N2CCN(c3ccc(C#N)cc3)CC2)c1
- Potency [6]: inactive

Compound: Oc1cc(Nc2ccc(N3CCCCC3)cc2)cc2cccnc12
- Potency [6]: inactive

Compound: CC(C)(C)c1ccc(-c2nnc(NC(=O)Nc3ccc4ccccc4c3)s2)cc1
- Potency [1]: 10.1 µM (active)
- Potency [5]: inactive
- Potency [4]: 11.3 µM (active)

Compound: CC(=O)Nc1sc2c(c1-c1ccc(C#N)cc1)CCNC2
- Potency [1]: inactive
- Potency [5]: inactive
- Potency [4]: inactive

Compound: COc1ccc(/C=C(\C)C2Nc3cccc4cccc(c34)N2)cc1
- Potency [6]: inactive

Compound: O=C1c2ccccc2C(=O)N1c1cccc2cccnc12
- Potency [6]: inactive

Compound: O=C1c2ccccc2C(=O)N1c1cccc(=O)[nH]1
- Potency [1]: inactive
- Potency [5]: inactive
- Potency [4]: inactive

Compound: COc1ccc(C[C@H](C)NC[C@@H](O)c2ccc(O)c(NC=O)c2)cc1
- Potency [6]: inactive

Compound: COc1ccnc(NC(=S)N2CCN(c3cccc(Cl)c3Cl)CC2)c1
- Potency [1]: 10 µM (active)
- Potency [4]: 4 µM (active)

Compound: CCC(=O)NC(c1ccco1)c1cc(Cl)c2ccccc2c1O (stereo not drawn)
- Potency [6]: inactive

Compound: Oc1c(CNc2ccccc2)cc(COCc2ccccc2)c2cccnc12
- Potency [6]: inactive

Compound: CC(=O)c1ccc(N2CCN(C(=O)c3ccc4c(c3)CCC(=O)N4)CC2)cc1
- Potency [6]: inactive

Compound: Cc1cc(NCc2ccc(-c3cccnc3)cc2)nc(-c2ccccc2C(C)C)n1
- Potency [6]: inactive

Compound: c1ccc2[nH]c(-c3ccc(NCc4ccc5c(c4)OCCO5)cc3)nc2c1
- Potency [6]: inactive

Compound: O=[N+]([O-])c1ccc(S(=O)(=O)Nc2cnc3ccccc3c2)cc1
- Potency [1]: inactive
- Potency [5]: inactive
- Potency [4]: inactive

Compound: Cc1cc(C)nc(NC(=S)N2CCN(c3ccc(F)c(Cl)c3)CC2)c1
- Potency [1]: 7.08 µM (active)
- Potency [5]: inactive
- Potency [4]: 6.34 µM (active)

Compound: COc1ccnc(NC(=S)N2CCN(c3ccc(Cl)cc3Cl)CC2)c1
- Potency [1]: 11.2 µM (active)
- Potency [4]: 5.65 µM (active)
